# This is one part of a sample in which the strongest signals are shown more often than they occur.
# Key:
# Assay in all cases: glycan array binding signal (z-score within array); higher = stronger binding
# Settings in all cases: glycan notation: IUPAC condensed, linker removed
# [1] = molecular target: Fuc(a1-2)Gal(b1-4)GlcNAc
# Method in brief: (§1)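 Glycan array data were curated from 3228 arrays in the Consortium for Functional Glycomics database and kept only where the protein sequence was available. Glycan names were converted to IUPAC-condensed notation, and columns mapping to the same glycan were averaged. The binding signal is a within-array Z-score, averaged across arrays of the same protein sequence at different concentrations or buffers and across linkers. Negative Z-scores can be read as non-binding.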
# [2] = molecular target: Fuc(a1-2)Gal(b1-4)GlcNAc(b1-2)Man(a1-3)[Fuc(a1-2)Gal(b1-4)GlcNAc(b1-2)Man(a1-6)]Man(b1-4)GlcNAc(b1-4)[Fuc(a1-6)]GlcNAc
# Method in brief: as §1
# [3] = molecular target: Fuc(a1-2)Gal(b1-4)GlcNAc(b1-3)Gal(b1-4)GlcNAc
# Method in brief: as §1
# [4] = molecular target: Fuc(a1-2)[Gal(a1-3)]Gal
# Method in brief: as §1
# [5] = molecular target: Fuc(a1-2)[GalNAc(a1-3)]Gal(b1-4)GlcNAc(b1-6)GalNAc
# Method in brief: as §1
# [6] = molecular target: Fuc(a1-2)[GalNAc(a1-3)]Gal(b1-4)[Fuc(a1-3)]GlcNAc
# Method in brief: as §1
# [7] = molecular target: Fuc(a1-3)[GalNAc(b1-4)]GlcNAc
# Method in brief: as §1
# [8] = molecular target: Gal(a1-3)Gal(b1-3)GlcNAc(b1-3)GalNAc
# Method in brief: as §1
# [9] = molecular target: Gal(a1-3)Gal(b1-3)GlcNAc(b1-6)GalNAc
# Method in brief: as §1
# [10] = molecular target: Gal(a1-3)Gal(b1-4)GlcNAc(b1-2)Man(a1-3)[Gal(a1-3)Gal(b1-4)GlcNAc(b1-2)Man(a1-6)]Man(b1-4)GlcNAc(b1-4)GlcNAc
# Method in brief: as §1
# [11] = molecular target: Gal(a1-4)Gal(b1-4)GlcNAc(b1-3)Gal(b1-4)Glc
# Method in brief: as §1
# [12] = molecular target: Gal(b1-3)Gal(b1-4)GlcNAc
# Method in brief: as §1
# [13] = molecular target: Gal(b1-3)GalNAc(b1-4)Gal(b1-4)Glc
# Method in brief: as §1
# [14] = molecular target: Gal(b1-3)GlcNAc(b1-2)Man(a1-3)[GlcNAc(b1-4)][Gal(b1-3)GlcNAc(b1-2)Man(a1-6)]Man(b1-4)GlcNAc(b1-4)GlcNAc
# Method in brief: as §1
# [15] = molecular target: Gal(b1-3)GlcNAc(b1-6)Gal(b1-4)GlcNAc
# Method in brief: as §1
# [16] = molecular target: Gal(b1-3)[Fuc(a1-4)]GlcNAc(b1-3)Gal(b1-4)[Fuc(a1-3)]GlcNAc
# Method in brief: as §1
# [17] = molecular target: Gal(b1-4)GalNAc(b1-3)[Fuc(a1-2)]Gal(b1-4)GlcNAc
# Method in brief: as §1
# [18] = molecular target: Gal(b1-4)GlcNAc(b1-2)Man(a1-3)[Gal(b1-4)GlcNAc(b1-2)Man(a1-6)]Man(b1-4)GlcNAc(b1-4)[Fuc(a1-6)]GlcNAc
# Method in brief: as §1
# [19] = molecular target: Gal(b1-4)GlcNAc(b1-3)Gal(b1-3)GlcNAc
# Method in brief: as §1
# [20] = molecular target: Gal(b1-4)GlcNAc(b1-3)Gal(b1-4)GlcNAc(b1-2)Man(a1-3)[Gal(b1-4)GlcNAc(b1-3)Gal(b1-4)GlcNAc(b1-2)Man(a1-6)]Man(b1-4)GlcNAc(b1-4)GlcNAc
# Method in brief: as §1
# [21] = molecular target: Gal(b1-4)GlcNAc(b1-3)Gal(b1-4)GlcNAc(b1-3)Gal(b1-4)GlcNAc(b1-2)Man(a1-3)[Gal(b1-4)GlcNAc(b1-3)Gal(b1-4)GlcNAc(b1-3)Gal(b1-4)GlcNAc(b1-2)Man(a1-6)]Man(b1-4)GlcNAc(b1-4)GlcNAc
# Method in brief: as §1
# [22] = molecular target: Gal(b1-4)GlcNAc(b1-3)Gal(b1-4)GlcNAc(b1-3)GalNAc
# Method in brief: as §1
# [23] = molecular target: Gal(b1-4)GlcNAc(b1-3)Gal(b1-4)GlcNAc(b1-3)[Gal(b1-4)GlcNAc(b1-3)Gal(b1-4)GlcNAc(b1-6)]GalNAc
# Method in brief: as §1
# [24] = molecular target: Gal(b1-4)GlcNAc(b1-3)Gal(b1-4)GlcNAc(b1-6)[Gal(b1-3)]GalNAc
# Method in brief: as §1
# [25] = molecular target: Gal4S(b1-4)GlcNAc
# Method in brief: as §1
# [26] = molecular target: Gal6P(b1-4)GlcNAc
# Method in brief: as §1
# [27] = molecular target: GalNAc(b1-3)GalNAc
# Method in brief: as §1
# [28] = molecular target: GalNAc(b1-6)GalNAc
# Method in brief: as §1
# [29] = molecular target: GlcNAc(b1-2)[GlcNAc(b1-4)]Man(a1-3)[GlcNAc(b1-4)][GlcNAc(b1-2)[GlcNAc(b1-6)]Man(a1-6)]Man(b1-4)GlcNAc(b1-4)[Fuc(a1-6)]GlcNAc
# Method in brief: as §1
# [30] = molecular target: GlcNAc(b1-2)[GlcNAc(b1-6)]Man(a1-6)[GlcNAc(b1-2)Man(a1-3)]Man(b1-4)GlcNAc(b1-4)GlcNAc
# Method in brief: as §1
binder,measurement,setting,value
"CBM13 2a (Mycobacterium tuberculosum), P64849 (protein) DGPVQLKSRLGDVCLDAPSGSWFSPLVINPCNGTDFQRWNLTDDRQVESVAFPGECVNIGNALWARLQPCVNWISQHWTVQPDGLVKSDLDACLTVLGGPDPGTWVSTRWCDPNAPDQQWDSVPLEHHHHHH",glycan array binding signal (z-score),[1],-0.294
same,glycan array binding signal (z-score),[2],0.023
same,glycan array binding signal (z-score),[3],-0.362
same,glycan array binding signal (z-score),[4],-0.26
same,glycan array binding signal (z-score),[5],-0.303
same,glycan array binding signal (z-score),[6],0.434
same,glycan array binding signal (z-score),[7],-0.31
same,glycan array binding signal (z-score),[8],-0.132
same,glycan array binding signal (z-score),[9],-0.286
same,glycan array binding signal (z-score),[10],-0.178
same,glycan array binding signal (z-score),[11],-0.267
same,glycan array binding signal (z-score),[12],-0.121
same,glycan array binding signal (z-score),[13],-0.32
same,glycan array binding signal (z-score),[14],-0.203
same,glycan array binding signal (z-score),[15],-0.345
same,glycan array binding signal (z-score),[16],-0.184
same,glycan array binding signal (z-score),[17],-0.335
same,glycan array binding signal (z-score),[18],0.207
same,glycan array binding signal (z-score),[19],-0.187
same,glycan array binding signal (z-score),[20],3.82
same,glycan array binding signal (z-score),[21],3.22
same,glycan array binding signal (z-score),[22],6.08
same,glycan array binding signal (z-score),[23],4.69
same,glycan array binding signal (z-score),[24],5.73
same,glycan array binding signal (z-score),[25],-0.154
same,glycan array binding signal (z-score),[26],-0.708
same,glycan array binding signal (z-score),[27],-0.167
same,glycan array binding signal (z-score),[28],-0.3
same,glycan array binding signal (z-score),[29],-0.406
same,glycan array binding signal (z-score),[30],0.094
